# Screening results as filed in PubChem.
# LRH-1 inv ag: inverse agonists of human LRH-1 (NR5A2); HEK293T StAR-luciferase reporter, LRH-1 transfected, 24 h; inhibition, % at 3.6 µM; 360,000 tested, 0.13% active;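 active means inhibition above the mean inhibition of all tested compounds plus 3 SD, cut at about 73% in these data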;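 further: 0% = DMSO wells and 100% = reporter-only cells lacking LRH-1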
# Target sequence (O00482 whole entry, looked up): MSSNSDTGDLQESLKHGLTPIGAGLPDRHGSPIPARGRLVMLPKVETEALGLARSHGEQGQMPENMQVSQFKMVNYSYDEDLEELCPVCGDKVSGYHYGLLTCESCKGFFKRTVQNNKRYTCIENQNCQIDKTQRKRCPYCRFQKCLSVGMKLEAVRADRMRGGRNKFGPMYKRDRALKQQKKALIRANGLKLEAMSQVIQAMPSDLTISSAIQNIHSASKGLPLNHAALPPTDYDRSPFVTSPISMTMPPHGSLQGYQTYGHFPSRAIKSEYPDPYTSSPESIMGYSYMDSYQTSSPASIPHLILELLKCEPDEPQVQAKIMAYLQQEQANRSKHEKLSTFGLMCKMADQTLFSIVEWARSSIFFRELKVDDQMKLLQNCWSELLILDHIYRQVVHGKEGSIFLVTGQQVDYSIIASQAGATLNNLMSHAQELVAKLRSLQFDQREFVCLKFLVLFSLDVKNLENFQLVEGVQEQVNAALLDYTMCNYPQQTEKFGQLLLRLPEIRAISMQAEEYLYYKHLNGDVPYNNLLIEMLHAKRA
# SRC2 inh: inhibits human steroid receptor coactivator 2; Q15596; HEK293 GAL4-SRC2 luciferase reporter, luminescence; inhibition, % at 9 µM; 370,000 tested, 0.17% active;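 active means inhibition above the mean inhibition of all tested compounds plus 3 SD, set per campaign, cut at about 52% in these data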;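 further: 0% = DMSO treated cells and 100% = cells given Gossypol at 36 µM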
# LGR2 inh: Drosophila LGR2 receptor signaling inhibition. HEK293 LGR2, CRE-luciferase, bursicon-stimulated, 4 h. inhibition, % at 9.99 µM. 380,000 tested, 0.35% active. AID 720647;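 active means drop in luminescence signal, shown as inhibition above about 50% in the replicate tests, limit read from the data, passing the limit was not always enough; inconclusive means probably only some replicates passing the limit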;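 further: agonist challenge used bursicon conditioned medium at about half maximal strength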
# NCOA1 inh: human NCOA1 inhibition; 360,000 tested, 0.12% active; AID 588354; HEK293 GAL4-SRC1 luciferase reporter, luminescence; inhibition, % at 3.6 µM;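 active means inhibition above the campaign mean plus 3 SD, with each screening campaign given its own cutoff, cut at about 60% in these data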;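 further: 0% = DMSO treated cells and 100% = gossypol at 36 µM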
# SRC3 inh: inhibits human SRC3 coactivator. inhibition, % at 3.6 µM. HEK293 GAL4-SRC3 luciferase reporter, luminescence. 360,000 tested, 0.17% active;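 active means inhibition above a per-campaign cutoff, the mean of all compounds plus 3 SD, cut at about 60% in these data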;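 further: 0% = DMSO-treated cells and 100% = gossypol-treated cells at 36 µM; higher means less SRC3-driven luciferase light from the GAL4 reporter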
# * marks the source's active call; other numbers are inactive results; ? = inconclusive; . = not tested or not shown; ! = not confirmed by another sample. Shown are actives, neighbours in structure and some others; about 0.45% of the full set was active somewhere.
SMILES,LRH-1 inv ag,SRC2 inh,LGR2 inh,NCOA1 inh,SRC3 inh
CCN1[C@@H]2Cn3c(ccc(/C=C/c4ccccc4)c3=O)[C@H]1[C@@H](C(=O)N1CCCCC1)[C@@H]2CO,.,.,0,.,.
CCOC(=O)N1CCN(C(=O)c2ccc3c(c2)sc2nc(-c4ccc(OC)cc4)cn23)CC1,6,-6,35,-18,-6
Nc1ccc(OC(=O)Nc2ccc(O)cc2)cc1,10,77*,-33,-4,15
COc1cccc(/C=N/NC(=S)Nc2cccc(C(=O)O)c2)c1O,-113,-49,66*,-46,-36
COc1ccc(C(CCNCc2ccc(F)cc2)c2ccc(F)cc2)cc1 (stereo unspecified),10,3,59*,0,-2
O=C1CN(S(=O)(=O)c2cc(Br)ccc2Br)CCN1,5,-8,12,-4,1
COc1cc(/C=N/NC(=S)Nc2cccc(C(=O)O)c2)ccc1O,-87,-29,91*,-11,-39
Cc1ccc(/C=C/c2nc3ccccc3c(=O)[nH]2)cc1,-159,-46,84*,-87,-116
CCCCCCCCCCCCCCCC[n+]1ccc(C(N)=O)cc1,13,14,16,-3,18
C1CCC(C(CC2CCCCN2)C2CCCCC2)CC1 (stereo unspecified),13,14,58*!,12,6
O=C(/C=C/c1ccc([N+](=O)[O-])cc1)Nc1ncc([N+](=O)[O-])s1,-111,-31,94*,-72,-84
CCN(CC)c1ccc(NC(=O)CCCCCN2C(=O)c3ccccc3C2=O)cc1,-6,4,.,2,-27
Cc1ccc(C(=O)N/N=C/c2ccc([N+](=O)[O-])s2)cc1,47,83*,.,48,56
O=C(Nc1ccccc1)C1=C(c2ccccc2)S(=O)(=O)CCS1(=O)=O,0,54*,100*,-31,-24
Cc1ccc(C(=O)Nc2ccc3c(c2)OCCO3)c(Cl)c1,-68,23,82*,-62,-29
CC=Cc1ccc2n(c1=O)C[C@H]1[C@H](CO)[C@@H](C(=O)N(C)C)N(CCC)[C@@H]21 (mixture of isomers),.,.,0,.,.
CC[C@H](C)Cc1cn([C@@H](CCCN=C(NC(=O)OC(C)(C)C)NC(=O)OC(C)(C)C)C(=O)NCCCCCCCCCCC(=O)N2CCN(C(=O)OC(C)(C)C)CC2)nn1,-20,.,.,-2,9
C[C@H](CO)N1C[C@H](C)[C@H](CN(C)C(=O)Nc2ccc(F)cc2)OCCCC[C@H](C)Oc2ccc(NC(=O)Nc3ccccc3)cc2C1=O,.,.,59*,.,.
CN(c1ccccc1)S(=O)(=O)c1ccc(Cl)nc1,5,-55,0,8,18
O=C(C[C@@H]1C=C[C@H](NC(=O)Cc2ccccn2)[C@H](CO)O1)NCCc1ccccc1,.,.,11,.,.
C[C@H]1CCCCO[C@H](CN(C)C(=O)Nc2ccc(C(F)(F)F)cc2)[C@@H](C)CN([C@@H](C)CO)C(=O)c2cc(NC(=O)Nc3ccc4c(c3)OCO4)ccc2O1,.,.,16,.,.
O=c1cnnc(N/N=C/c2ccccn2)[nH]1,92*,36,29,66*,83*
COC(=O)c1ccc(Nc2cc(C)nc3ccc(C)cc23)cc1,9,2,74*,15,22
COc1ccccc1-n1cc([C@@H]2C[C@H]3CN(c4ccccc4)C(=O)[C@]34CCCN24)cn1,53,-32,25,55,64*
NCCCCCc1nnc(SCc2ccccc2Cl)o1,17,59*,.,-5,18
SMILES,LRH-1 inv ag,SRC2 inh,LGR2 inh,NCOA1 inh,SRC3 inh
C/C=C/c1ccc([C@H]2[C@@H](CO)N(Cc3cncnc3)C23CN(C(C)=O)C3)cc1,.,.,-10,.,.
C[C@@H]1CN([C@@H](C)CO)C(=O)Cc2cc(NC(=O)CCCCCC(=O)Nc3ccccc3N)ccc2O[C@H]1CN(C)CC1CC1,.,.,-1,.,.
COc1ccc2c3c(n(C)c2c1)[C@@H](CO)N(C(=O)Nc1ccc(F)cc1)CC31CCN(C(=O)CC2CC2)CC1,.,.,-1,.,.
CN(C)Cc1cn(CC[C@H]2CC[C@@H](NS(=O)(=O)c3ccc(-c4ccccc4)cc3)[C@@H](CO)O2)nn1,.,.,14,.,.
O=C(Cc1ccc(Cl)cc1)c1c[nH]c(C(=O)NCc2cccnc2)c1,38,88*,6,-11,49
COCCN(C(=O)CCC(=O)Nc1nccs1)C(C(=O)NC(C)(C)C)c1ccc(C)cc1 (stereo unspecified),-25,76*,-7,-13,0
COC(=O)c1ccc(-c2nc(-c3cccs3)no2)cc1,-92,-64,84*,-119,-99
O=[N+]([O-])/C=C/c1cn(Cc2ccccc2)c2ccccc12,-4,6,.,-5,4
Cc1noc(C)c1S(=O)(=O)N(C)C[C@H]1OCCCC[C@H](C)Oc2ccc(NC(=O)NC3CCCCC3)cc2C(=O)N([C@H](C)CO)C[C@H]1C,.,.,7,.,.
CCOc1ccc(C(=O)Nc2cccc(C(=O)O)c2)cc1Cl,-135,-25,76*,-98,-89
COc1cc(/C=C/C(=O)c2ccc([N+](=O)[O-])o2)ccc1O,16,-5,24,2,19
COc1cc(/C=C/C(=O)N2CCC=CC2=O)cc(OC)c1OC,-17,-37,100*,-66,-2
CN(Cc1ccccc1)C1=CC(=[N+]2CCCC2)CC(C)(C)C1,72,8,13,39,63*
COC(=O)c1ccc2nc(-c3ccc4c(c3)OCO4)cn2c1,-134,-28,83*,-84,-56
CCOc1ccc(C2c3cc(OC)c(OC)cc3CC(=O)N2c2ccccc2)cc1 (stereo unspecified),-34,-16,21,-28,16
O=C(Nc1nc2cc3c(cc2s1)OCCO3)c1cccs1,-108,24,76*,-48,-54
CCCCN(C)CCCNC(=O)c1cn(CC)c2ccc(S(=O)(=O)N3CCc4ccccc4C3)cc2c1=O,-26,-9,8,-5,10
O=C(C1=C(c2ccccc2)C(=O)c2ccccc2C1=O)c1ccccc1,-9,57*,.,20,82*
COCC(=O)N1CC(=O)N2[C@H](CO)[C@@H](c3ccc(C#Cc4cccc(OC)c4)cc3)[C@@H]2C1,.,.,2,.,.
O=C(NC1CCCC1)C(c1ccccc1)n1c(CSCCOc2ccccc2)nc2ccccc21 (stereo unspecified),20,77*,-48,.,.
CCCN(CCC)c1ccc(/C=C/c2ccc3cc(OCC)ccc3n2)cc1,-21,15,-61,-14,-1
C[C@@H]1CN([C@@H](C)CO)C(=O)c2cccc(NC(=O)c3nc4ccccc4s3)c2O[C@H]1CN(C)Cc1ccc2c(c1)OCO2,.,.,32,.,.
CCC(=O)N1[C@H](CO)[C@H](c2ccc(-c3ccccc3OC)cc2)C12CN(C(C)=O)C2,.,.,35,.,.
CCC(=O)N1CCC2(CC1)CN(C(=O)c1cnccn1)[C@@H](CO)c1c2c2ccc(OC)cc2n1C,.,.,3,.,.
O=C(Nc1ccc(Cl)c(S(=O)(=O)N2CCOCC2)c1)c1ccc(OCC2CCCO2)cc1 (stereo unspecified),66,.,.,38,73*
